EBNA-1 inhibitor: blocks EBNA-1 binding to DNA. EBNA-1 DNA binding, fluorescence polarization. AID 1950. inhibition, % at 14.8 µM. hit rate 0.34% among 300,000; in the data active = inhibition above about 28%
Rpn11 inh: Rpn11 (human) deubiquitinase inhibition; human 26S proteasome, Ub4-pepOG fluorescence polarization; 20S core pre-blocked with epoxomicin; hit rate 0.59% among 360,000; O00487; inhibition, % at 20 µM; AID 588493;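 active = inhibition at 20 µM, scaled to each plate's controls, above about 33%, limit read from the data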
ZTA counter: ZTA (EBV) inhibition in EBNA-1 counter-screen | hit rate 0.15% among 320,000 | AID 2234 | inhibition, % at 11 µM | ZTA-DNA binding, fluorescence polarization; in the data active = inhibition above about 33%
TPT1 inh: C. albicans TPT1 enzyme inhibition. hit rate 0.81% among 300,000. recombinant caTPT1, FP RNA substrate dephosphorylation. inhibition, % at 5 µM;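 active = inhibition above the mean of all tested compounds plus 3 SD, set per screening campaign, cut at about 24% in these data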;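 also: plate controls were DMSO alone for no effect and ferristatin control at 100 nM for full effect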
dFosB activator: activators of mouse delta FosB homodimer. hit rate 0.99% among 340,000. purified delta FosB, TAMRA-CDK5 oligo fluorescence polarization; percent of positive-control signal above neutral wells. activation, % at 25 µM. AID 493131;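 active = mean activation above about 17%, with every replicate also reaching it, limit read from the data, passing the limit was not always enough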
Target sequence (P13346 whole entry, looked up): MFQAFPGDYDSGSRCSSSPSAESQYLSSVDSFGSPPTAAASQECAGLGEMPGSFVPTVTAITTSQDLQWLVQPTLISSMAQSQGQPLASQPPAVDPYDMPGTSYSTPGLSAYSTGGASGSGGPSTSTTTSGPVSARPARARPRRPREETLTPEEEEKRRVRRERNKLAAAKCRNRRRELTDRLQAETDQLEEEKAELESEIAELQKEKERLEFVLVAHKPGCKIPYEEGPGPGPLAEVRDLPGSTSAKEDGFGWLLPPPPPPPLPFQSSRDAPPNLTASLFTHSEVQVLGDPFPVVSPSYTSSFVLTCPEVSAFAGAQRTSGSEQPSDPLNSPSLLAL
NR3A LBD binder: modulates the human NR3A ligand-binding domain; NR3A LBD differential scanning fluorimetry, Tm shift; 0% = protein alone, 100% = glycine-bound protein; Tm shift relative to glycine control, % at 25 µM; hit rate 2.5% among 340,000;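 active = melting temperature shift of at least 10% of the positive control shift, at one fixed dose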
* hit, by the source's call; ? = inconclusive; / = no result given. Rows were chosen to be rich in hits. Some 4.5% of all compounds tested hit in one or more screens of this group.

SMILES	EBNA-1 inhibitor	Rpn11 inh	ZTA counter	TPT1 inh	dFosB activator	NR3A LBD binder
CSc1ccccc1OCc1cc(C(=O)NCCn2nc(C)cc2C)no1	-2	-2	0	5	-9	-1
C#CCOCCOCCOCCNc1nc(N2CCN(C(=O)CCCCCCCCCCNC(=O)[C@@H](CCSC)n3cc(CCO)nn3)CC2)nc(N2CCN(C(=O)CCCCCCCCCCNC(=O)[C@H](CCSC)n3cc(CCO)nn3)CC2)n1	2	-2	-22	-1	-2	-5
OCCNc1c2ccccc2nc2ccccc12	6	2	12	1	20*	-1
COc1ccc(N2CCN(C(=O)CNC(=O)Cc3ccc(Cl)cc3)CC2)cc1	7	-4	2	-1	-1	13*
COc1cc(OC)c(N(C)C(=O)c2cn(C)c(=O)c3cc(OC)c(OC)cc23)cc1Cl	-10	0	2	2	-4	3
Cc1cc(Cl)ccc1OCC(=O)Nc1ccccc1NS(=O)(=O)c1cccs1	3	-1	6	-1	4	14*
N/C(=N\c1nc2ccccc2o1)NC(=O)/C=C/c1ccccc1	27	-12	7	0	11	22*
COc1ccc(NC(=S)NC(NC(=O)/C=C/c2ccccc2)C(Cl)(Cl)Cl)cc1 (stereo unspecified)	3	-6	4	-2	13	5
COc1cccc(/C=C/C(=O)Nc2ccc3c(c2)OCCO3)c1OC	0	0	-25	4	-13	20*
O=C(NCc1cccnc1)c1cc(C(=O)NCc2cccnc2)cc([N+](=O)[O-])c1	/	0	/	/	/	/
Cc1ccc(-c2c(C(=O)NCc3ccc(F)cc3)oc(=O)c3ccccc23)cc1	1	-2	7	2	-3	14*
Cc1ccc(-n2c(O)c(/C=N/NC(=O)C3COc4ccccc4O3)c3ccccc3c2=O)cc1 (stereo unspecified)	-6	12	5	13	-4	-1
COc1ccc2cc(C(=O)Nc3ccc(S(N)(=O)=O)cc3)sc(=O)c2c1OC	15	1	28	-5	16	23*
COc1ccccc1N1CCN(S(=O)(=O)c2ccc3c(c2)oc(=O)n3C)CC1	-10	-3	-18	3	-13	1
CCOc1ccc(NC(=O)c2ccccc2NC(=O)CNC2CCCC(C)C2C)cc1 (stereo unspecified)	/	3	/	/	1	13*
CN(C)c1ccc(NC(=O)Nc2csc3ccccc23)cc1	-3	6	-13	0	1	18*
Oc1ccc(Nc2nc(N3CCCC3)c3ccccc3n2)cc1	3	-10	-3	-3	80*	-2
COc1ccc(-c2cc(-c3nnc(COC(=O)c4ccc(O)cc4)o3)c3ccccc3n2)cc1OC	18	9	1	-3	?	15*
CCc1ccc(/C=N/NC(=O)C(=O)NCCCN2CCOCC2)cc1	-14	-4	6	-2	-2	1
NS(=O)(=O)c1ccc(NC(=S)N2CCN(Cc3ccc(Cl)c(Cl)c3)CC2)cc1	5	-1	6	-3	-8	25*
Cc1ccc(NC(=O)CSc2ccccc2NC(=O)c2ccccc2)cc1Cl	15	2	0	-3	-7	1
O=C1N=c2ccccc2=C1c1sc(Nc2ccc(O)cc2)nc1O	/	34	/	/	-3	13*
COC(=O)/C(C#N)=C/c1c(Oc2cc(C)cc(C)c2)nc2c(C)cccn2c1=O	3	9	6	-2	-4	13*
CCCCCOc1ccc(NC(=O)CSc2cccc3cccnc23)cc1	-2	23	5	-4	10	8
CCn1c(CC(=O)Nc2ccc(C)cc2)n[nH]c1=S	-5	-9	9	2	2	1
CCOC(=O)c1sc2nc(SCC(=O)N(CC)CC)n(CCCN3CCCC3=O)c(=O)c2c1C	-1	1	26	3	-4	-2
